The text below walks through data of PubChem BioAssay AID652039 (The Scripps Research Institute Molecular Screening Center, 2013).

SMILES strings stand for the structures. Among all 370,000 compounds or so, about 3,300 (0.89%) were called active. For the sample, actives were picked, then their nearest neighbours and some compounds at random. Unmarked numbers belong to inactive results.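 Rule for the calls: active = activation above the mean of all tested compounds plus 3 SD, computed per campaign excluding outliers beyond control limits (cut at about 13% in these data); inactive = the rest.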

The target in the test is Kallikrein-7 (Homo sapiens) (UniProt P49862). Briefly: activation of human kallikrein-7 proenzyme – biochemical, fluorescence intensity, primary screen (AID 652039). The conditions noted are these: purified proKLK7, EDANS-DABCYL substrate fluorescence; at 7 µM; active compounds read high; 100% is mature enzyme control, 0% vehicle.
Kallikrein-7 (Homo sapiens), sequence (P49862 whole entry, looked up): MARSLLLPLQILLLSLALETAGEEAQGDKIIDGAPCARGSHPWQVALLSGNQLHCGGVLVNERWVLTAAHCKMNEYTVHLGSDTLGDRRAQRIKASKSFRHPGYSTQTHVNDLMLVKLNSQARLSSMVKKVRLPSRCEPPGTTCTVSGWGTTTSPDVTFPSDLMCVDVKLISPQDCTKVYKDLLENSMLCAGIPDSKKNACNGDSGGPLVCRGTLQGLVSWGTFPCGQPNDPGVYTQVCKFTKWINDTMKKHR
In the case of `CN[C@H]1C[C@H]2c3cc(N4CCOCC4)ccc3CCN2C[C@H]1[C@H](C)O`, the activation is -0.23%.

Regarding `CCCn1nc2cc(C(=O)NCc3ccccc3)ccc2c1OCC`, the activation was 9.49%. In the case of `O=C(Nc1nc2ccc(Cl)cc2s1)c1cc(-c2ccc(Cl)cc2)nc2ccccc12`, the activation was 0.7%. In the case of `COc1ccc(Cn2ccc3ccc(-c4ccc5ccn(Cc6ccccc6C)c5c4)cc32)cc1`, the activation is -0.6%. To `O=C(CSc1nnc(COc2ccccc2)n1-c1ccc(Cl)cc1)Nc1ccc2c(c1)OCO2` belongs 0.41%; to `COCCCn1c(-c2cccs2)nc2nc3ccccc3nc21`, 22.9% (active); to `COc1ccc(-c2cc3n(n2)CCc2nc4ccccc4n2-3)cc1`, 0.02%. On to `Cc1ccc(-n2c(SCC(=O)Nc3cccc4ccccc34)nnc2-c2ccco2)cc1`, for which the activation was -0.44%. As for `COc1ccc(-c2cc(C(F)(F)F)nc(SCCC(=O)NCc3ccco3)n2)cc1`, the activation is -0.49%. As for `CN(C)c1cc(-c2ccc(F)cc2)oc(=O)c1Cl`, the activation is -0.37%. Turning to `COc1cc(NC(=O)c2ccccc2NS(=O)(=O)c2ccc(Cl)s2)cc(OC)c1`, the activation was 0.45%. Take `COc1ccc([C@H]2OC(=O)C[C@H]2C(=O)N2CCN(c3ccccc3F)CC2)cc1OC`: the activation is -0.74%. To `CC1CC(C)CN(S(=O)(=O)c2cccc(C(=O)N3C(=O)c4cccc(N)c4C3=O)c2)C1` (stereo not drawn) belongs 20.5% (active). To `NC(N)=Nc1nc2ccc(Br)cc2c(=O)[nH]1` belongs -0.15%; to `O=C(/C=C/c1ccc2c(c1)OCCO2)c1ccc(O)cc1`, 17.6% (active). Then `Cc1cc(NS(=O)(=O)c2ccc(NC(=O)CSc3nnc(SCc4ccc(F)cc4)s3)cc2)nc(C)n1`, with -0.24%. As to `Cc1cccc(NC(=O)C[C@H]2CC[C@H]3[C@@H](COc4ccc(NC(=O)Nc5ccccc5)cc4C(=O)N3C)O2)c1`, the activation was 0.42%. Then `CN(CC(=O)NCCc1ccccn1)S(=O)(=O)c1ccc(Cl)cc1`, with 0.31%; and `COc1ccc(CN(CCN2CCOCC2)C(=O)c2ccc(C)cc2)cc1OC`, with 0.42%; and `COc1ccc(C(=O)OCCN2CCN(C3CN(Cc4cn(Cc5ccccc5F)nn4)S(=O)(=O)C3)CC2)cc1OC` (stereo not drawn), with 0%. Then `CCCN(CC(=O)NC(=O)NC1CCCCC1)CC(=O)Nc1cc(Cl)ccc1Cl`, with 24.4% (active); and `O=C(/C=C/c1cn(-c2ccccc2)nc1-c1ccc2c(c1)OCCO2)NCCCN1CCOCC1`, with -1.99%. For the compound `Cc1ccc(NC(=O)CN(C)C(=O)COC(=O)c2nccnc2N)cc1`, the activation is 8.05%. Take `CN(C)[C@H]1CCN(c2cccc3c2S(=O)(=O)N2CC[C@H](C2)O3)C1`: the activation was 0.28%. To `COCc1cc(=O)oc2cc(NS(=O)(=O)c3ccc(C)cc3)ccc12` belongs 15.2% (active). To `O=C(CCl)NC1CCCCN(Cc2cccc(C(F)(F)F)c2)C1=O` (stereo not drawn) belongs -0.51%; to `COC1=C[C@H](C(=O)NCCNC(C)=O)[C@H](C)[C@@H](c2ccccc2)CC1=O`, 0.74%. To `Cc1ccccc1NC(=O)C1CCN(c2ncccn2)CC1` belongs 0.11%; to `C#CCCN([C@H](C(=O)OC)C(C)C)S(=O)(=O)c1ccc(F)cc1Br`, -0.16%. As for `CCCCCC(=O)Nc1ccc(-c2cn3cccnc3n2)cc1`, the activation is 52.5% (active).

As for `CCN1CCN(C(=O)CN(C)S(=O)(=O)c2ccc(OC)cc2)CC1`, the activation is -0.44%.

Take `O=C(N1CCOCC1)N1CC[C@H]2[C@H](CCCN2Cc2ccc(F)cc2)C1`: the activation was 0.18%. On to `C=CCN1C(=O)[C@@H](CC(=O)NCCCOCCCC)[C@]2(C(=O)OCC)CCCCC/C=C/12`, for which the activation is 0.01%. To `CNc1nc(SC)nc(N(C#N)CC(=O)OC)n1` belongs -0.23%; to `C=CCN(C(=O)[C@@H](CCCC)[C@@H](O)c1ccc(Cl)cc1)c1ccccc1`, 0.33%. To `COc1c(N2CCN(C(=S)Nc3ccccc3F)C(C)C2)c(F)cc2c(=O)c(C(=O)O)cn(C3CC3)c12` (stereo not drawn) belongs 17.9% (active); to `COc1ccc(-n2c(SCC(=O)NC3CCCC3)nnc2-c2ccncc2)cc1`, 0.32%.

As for `C=CCn1c(N)c(S(=O)(=O)c2cccs2)c2nc3ccccc3nc21`, the activation is 26.2% (active). For the compound `CN1C(=O)c2cc(NS(C)(=O)=O)ccc2OC[C@@H]2O[C@@H](CC(=O)NCc3ccc(-c4ccccc4)cc3)CC[C@H]21`, the activation is -0.3%. In the case of `COC(=O)C1=C(C(=O)c2ccc(C)cc2)C(c2ccccc2)n2nnnc2N1` (stereo not drawn), the activation is -0.19%. Then `CCCCNC(=O)C[C@H]1C(=O)N(Cc2ccc(OC)cc2)C2=CCCC[C@@]21C(=O)OCC`, with -0.1%; and `CCOC(=O)C1=C(C)NC2=C(C(=O)CC(C)(C)C2)C1c1ccc2c(c1)OCO2` (stereo not drawn), with 0.13%. As for `Cc1cc(=O)oc2c3c(cc(OCC(=O)NCC(O)c4ccccc4)c12)OC(C)(C)CC3` (stereo not drawn), the activation was -10.6%. To `COc1ccc(-c2cc(-c3nnc(SCc4ccc([N+](=O)[O-])cc4)n3N)[nH]n2)cc1` belongs 0.29%; to `C=CCN1C(=O)[C@@H](CC(=O)N2CCN(C(=O)OCC)CC2)[C@]2(C(=O)OCC)CCCCC/C=C/12`, 0.05%; to `O=C(Nc1nncs1)c1cccc(S(=O)(=O)N2CCCCC2)c1`, 0.4%. `COCC(=O)Nc1nnc(COc2ccccc2)s1`: the activation was 20.2% (active). Then `O=C(CSc1nnc(-c2cccc(Cl)c2)n1Cc1ccco1)Nc1ccc(OCc2ccccc2)cc1`, with 0.41%; and `CCC(c1nnnn1Cc1ccco1)N(Cc1cc2cc(OC)ccc2[nH]c1=O)C1CCCCC1` (stereo not drawn), with 1.29%. To `O=C(C1CCCN1S(=O)(=O)c1ccccc1)N1CCc2ccccc2C1` (stereo not drawn) belongs -0.08%; to `COC[C@@H]1CCCN1c1ccc2c(c1)O[C@H](C)CCN(C1CC1)S2(=O)=O`, -0.36%. Regarding `O=C1NC(c2ccccc2)Oc2ccccc21` (stereo not drawn), the activation was -2.02%.

Consider `COC(=O)C1CN(Cc2ccc(F)cc2)CCS(=O)(=O)N1Cc1ccc(Cl)cc1` (stereo not drawn), for which the activation is -0.13%. Then `Cc1cccc(C)c1NC(=O)C(c1ccccc1)N1CC(=O)Nc2ccccc21` (stereo not drawn), with 16.4% (active); and `O=C(NC1CCCCN(Cc2ccc(Cl)cc2)C1=O)c1ccc(Br)cc1` (stereo not drawn), with -0.15%; and `COc1cc(C(=O)N2C(=O)c3cccc(N)c3C2=O)cc(OC)c1OC`, with 50.3% (active). As to `O=C(CCCCCN1C(=O)C2C3C=CC(C3)C2C1=O)Nc1ccccc1` (stereo not drawn), the activation is -1.05%.

`COc1cc(/C=N\NC(=O)c2nonc2N)c(OC)cc1Br`: the activation is 163% (active). For `O=C(NCc1cccnc1)c1ccc2nc([C@@H]3O[C@H](CO)[C@H](O)[C@H](O)[C@H]3O)[nH]c2c1`, the activation was -0.29%. To `COC(=O)Cc1cc(=O)oc2c(C)c(O)ccc12` belongs 66% (active).

For the compound `CCCCN(CCCC)CC(O)Cn1c2ccccc2c(=O)c2ccccc21` (stereo not drawn), the activation was 22.1% (active).

Regarding `COc1ccc(-c2cc(C(=O)n3cnc4ccccc43)c3ccccc3n2)cc1`, the activation was 20.8% (active). Consider `COCc1cc(C)nc(SCC(=O)Nc2cccc(C)c2)c1C#N`, for which the activation is 0.51%. Then `COc1cccc(Cn2cc(COC(=O)Nc3ccc(F)cc3)nn2)c1`, with -0.1%. `O=C(NCCc1c[nH]c2ccccc12)OCc1cn(-c2c(F)cccc2F)nn1`: the activation was 0.33%. On to `Cc1cc(C)c2c(n1)nn1c(-n3ccnc3)cc(C)nc21`, for which the activation was 15.7% (active). To `COc1ccc(CCNC(=O)COc2cc(C)cc3oc(=O)c(C)c(C)c23)cc1OC` belongs -0.02%; to `Cc1cc(C(=O)NN=C/C=C/c2ccco2)n[nH]1`, 0.51%. Regarding `COc1ccc2nc(-c3ccccn3)ccc2c1`, the activation was 20.9% (active). To `COc1ccccc1C(=O)Nn1c(-c2cccs2)nc2ccccc2c1=O` belongs -0.4%; to `CCCCCCc1cc2cc(-c3nnc(-c4cccc(OC)c4)o3)c(=O)oc2cc1O`, -1.12%; to `O=C(c1cccc(N2CCCC2=O)c1)N1CCOCC1`, -0.32%. Then `COc1ccc(-n2c(SCC(=O)Nc3ccc4c(c3)OCCO4)nnc2-c2ccc(Cl)cc2)cc1`, with -0.65%. With `CCCN(CCC)C(=S)Nc1cc(C(=O)OC)ccc1C(=O)OC`, the activation is 0.15%.

Regarding `Nc1ccc2nn(-c3ccc(Cl)cc3)nc2c1`, the activation is 64.3% (active). Then `CCS(=O)(=O)Nc1cc(C(=O)OC)ccc1C(=O)OC`, with 21.6% (active). To `COC(=O)[C@H](C(C)C)N(CCc1cn(Cc2ccccc2)nn1)S(=O)(=O)c1ccc(F)cc1Br` belongs 0.93%; to `CC(C)(C)c1ccc(CSc2nnc(-c3cccs3)o2)cc1`, -0.23%; to `CC1(C)Oc2ccc3ccc(=O)oc3c2/C(=C/NCCO)C1=O`, 0.36%. To `O=C(OC12CCCN(C1)/C(=C/c1ccccc1)C2)c1ccco1` (stereo not drawn) belongs 0.07%; to `Nn1c(SCC(=O)N2c3ccccc3Sc3ccccc32)nnc1-c1n[nH]c2c1CCC2`, 0.49%. For `COC(=O)C[C@@H]1CC[C@H]2[C@@H](COc3ccc(NS(=O)(=O)CC(F)(F)F)cc3C(=O)N2C)O1`, the activation was -0.11%. To `CCOC(=O)[C@]12CCCCC/C=C\1N(Cc1ccc(OC)cc1)C(=O)[C@H]2CC(=O)NCc1ccc(C)o1` belongs 0.76%.

Regarding `CCOC(=O)c1c(NC(=S)SC)sc(C(=O)N2CCc3ccccc3C2)c1C`, the activation was 0.73%.

As for `COc1ccc(OCC(=O)N2CCN(C(=O)c3cccs3)CC2)cc1`, the activation was 0.07%. Then `COc1cc(NC(=O)C2CCCN(S(=O)(=O)c3ccc(C(C)(C)C)cc3)C2)cc(OC)c1` (stereo not drawn), with 0.22%. As for `COc1ccc2c(c1)CCc1c(C(=O)N3CCCC3)noc1-2`, the activation is 0.01%. In the case of `CC(c1ccc(N)cc1)c1cn(C)c2ccccc12` (stereo not drawn), the activation was 0.46%.
